# Data published in PubChem BioAssay.
# Active and inactive are the calls of the source.
# Tests used:
# [1] = small molecules captured by biotinylated probe aFSTL3 – biochemical, small-molecule microarray, fluorescence 635/667, stem cell growth factor project, primary screen (AID 1064); conditions: higher = more signal;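 note: measures binding of the biotinylated anti-FSTL3 antibody to printed compounds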
# [2] = binders from COS7 lysate, DM2A8 probe, primary screen, torsin A project, cell lysate, small-molecule microarray, fluorescence 635/667 (AID 1065); conditions: higher = more signal, COS7 lysate expressing mutant human TOR1A
# [3] = small molecules captured by biotinylated probe aFGF2 – biochemical, small-molecule microarray, fluorescence 635/667, stem cell growth factor project, primary screen (AID 1067); conditions: higher = more signal;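 note: measures binding of biotinylated aFGF2 protein to printed compounds on slides; z-score merges feature fluorescence and signal-to-noise across triplicate slides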
# [4] = small molecules captured by biotinylated probe aFGF10 – biochemical, small-molecule microarray, fluorescence 635/667, stem cell growth factor project, primary screen (AID 1071); conditions: higher = more signal;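 note: score merges 667 nm spot intensity and signal to noise from triplicate slides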
# [5] = target: Neurogenic locus notch homolog protein 2 (Homo sapiens) (UniProt Q04721); test: small molecules binding Notch2 protein – biochemical, small-molecule microarray, 635 nm fluorescence, stem cell growth factors, primary screen (AID 1073); conditions: higher = more signal
# Chain of Neurogenic locus notch homolog protein 2 (Homo sapiens) (Q04721 whole entry, looked up, canonical isoform): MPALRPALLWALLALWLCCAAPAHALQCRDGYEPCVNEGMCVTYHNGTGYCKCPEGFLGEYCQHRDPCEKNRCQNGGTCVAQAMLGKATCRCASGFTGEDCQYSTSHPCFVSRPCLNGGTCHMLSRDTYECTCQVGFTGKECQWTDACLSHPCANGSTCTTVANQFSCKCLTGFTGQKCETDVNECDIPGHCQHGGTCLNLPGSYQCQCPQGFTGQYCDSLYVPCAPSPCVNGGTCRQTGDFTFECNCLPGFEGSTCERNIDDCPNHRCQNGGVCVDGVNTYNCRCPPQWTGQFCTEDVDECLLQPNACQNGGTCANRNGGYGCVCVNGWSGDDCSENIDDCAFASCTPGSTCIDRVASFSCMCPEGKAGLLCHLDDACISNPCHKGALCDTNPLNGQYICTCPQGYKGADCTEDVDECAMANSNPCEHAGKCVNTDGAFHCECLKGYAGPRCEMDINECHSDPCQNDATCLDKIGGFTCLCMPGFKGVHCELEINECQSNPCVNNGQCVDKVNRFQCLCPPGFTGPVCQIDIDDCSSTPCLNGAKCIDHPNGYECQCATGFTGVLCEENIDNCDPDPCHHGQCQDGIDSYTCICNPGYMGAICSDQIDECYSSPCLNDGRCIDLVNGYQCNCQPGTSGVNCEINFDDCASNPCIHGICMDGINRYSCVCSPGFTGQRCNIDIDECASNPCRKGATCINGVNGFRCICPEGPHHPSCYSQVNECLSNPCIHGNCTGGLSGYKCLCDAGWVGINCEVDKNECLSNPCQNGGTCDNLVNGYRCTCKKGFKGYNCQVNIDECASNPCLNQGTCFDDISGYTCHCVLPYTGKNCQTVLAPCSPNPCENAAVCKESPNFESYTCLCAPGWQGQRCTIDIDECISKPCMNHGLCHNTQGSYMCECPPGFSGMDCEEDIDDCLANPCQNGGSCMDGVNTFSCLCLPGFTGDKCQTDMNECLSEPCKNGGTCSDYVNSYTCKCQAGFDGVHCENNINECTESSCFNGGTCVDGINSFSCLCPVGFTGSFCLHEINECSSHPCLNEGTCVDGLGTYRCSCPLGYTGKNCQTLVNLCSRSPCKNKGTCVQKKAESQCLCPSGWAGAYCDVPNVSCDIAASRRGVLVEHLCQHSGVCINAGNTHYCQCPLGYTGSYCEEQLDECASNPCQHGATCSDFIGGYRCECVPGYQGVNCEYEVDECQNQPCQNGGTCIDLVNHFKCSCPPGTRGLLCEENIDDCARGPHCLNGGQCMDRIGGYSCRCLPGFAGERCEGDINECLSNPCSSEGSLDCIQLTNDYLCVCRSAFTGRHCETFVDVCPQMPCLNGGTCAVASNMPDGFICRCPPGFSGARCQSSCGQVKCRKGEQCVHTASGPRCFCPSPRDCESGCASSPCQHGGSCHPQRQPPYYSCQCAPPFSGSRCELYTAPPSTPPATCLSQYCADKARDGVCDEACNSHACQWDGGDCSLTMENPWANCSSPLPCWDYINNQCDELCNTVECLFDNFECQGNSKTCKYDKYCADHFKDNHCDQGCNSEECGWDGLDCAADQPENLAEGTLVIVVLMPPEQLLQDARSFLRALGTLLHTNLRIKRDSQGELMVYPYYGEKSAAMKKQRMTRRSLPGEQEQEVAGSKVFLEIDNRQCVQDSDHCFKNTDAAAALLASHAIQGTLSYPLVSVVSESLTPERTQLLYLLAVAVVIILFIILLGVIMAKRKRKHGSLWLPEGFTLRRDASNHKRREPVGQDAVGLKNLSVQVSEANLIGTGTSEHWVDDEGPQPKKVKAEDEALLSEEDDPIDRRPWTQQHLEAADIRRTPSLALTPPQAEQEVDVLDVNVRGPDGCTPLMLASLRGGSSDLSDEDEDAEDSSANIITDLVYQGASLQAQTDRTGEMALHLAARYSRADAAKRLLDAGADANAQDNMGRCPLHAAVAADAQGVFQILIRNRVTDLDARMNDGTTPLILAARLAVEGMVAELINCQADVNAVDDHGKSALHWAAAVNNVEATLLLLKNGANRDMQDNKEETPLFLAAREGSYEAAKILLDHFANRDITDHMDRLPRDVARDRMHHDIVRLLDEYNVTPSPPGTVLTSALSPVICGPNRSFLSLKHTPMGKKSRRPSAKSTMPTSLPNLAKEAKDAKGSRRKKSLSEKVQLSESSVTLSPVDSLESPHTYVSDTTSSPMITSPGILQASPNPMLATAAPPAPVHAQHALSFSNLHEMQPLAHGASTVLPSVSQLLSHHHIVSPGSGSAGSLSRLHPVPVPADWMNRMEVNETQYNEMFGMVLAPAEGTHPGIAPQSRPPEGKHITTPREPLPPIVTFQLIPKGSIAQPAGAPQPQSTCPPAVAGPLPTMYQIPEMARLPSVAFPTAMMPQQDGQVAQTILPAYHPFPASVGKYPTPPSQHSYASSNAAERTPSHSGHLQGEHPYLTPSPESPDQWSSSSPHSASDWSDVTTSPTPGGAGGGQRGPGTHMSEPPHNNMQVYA
# [6] = target: Pro-neuregulin-1, membrane-bound isoform (Homo sapiens) (UniProt Q02297); test: small molecules binding neuregulin-1 protein – biochemical, small-molecule microarray, fluorescence 635/667, psychiatric disease protein project, primary screen (AID 1075); conditions: NRG1 binding, 635 nm fluorescence, higher = more signal;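 note: score combines 667 nm spot fluorescence with signal to noise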
# Chain of Pro-neuregulin-1, membrane-bound isoform (Homo sapiens) (Q02297 whole entry, looked up, the tested form may be a part, canonical isoform): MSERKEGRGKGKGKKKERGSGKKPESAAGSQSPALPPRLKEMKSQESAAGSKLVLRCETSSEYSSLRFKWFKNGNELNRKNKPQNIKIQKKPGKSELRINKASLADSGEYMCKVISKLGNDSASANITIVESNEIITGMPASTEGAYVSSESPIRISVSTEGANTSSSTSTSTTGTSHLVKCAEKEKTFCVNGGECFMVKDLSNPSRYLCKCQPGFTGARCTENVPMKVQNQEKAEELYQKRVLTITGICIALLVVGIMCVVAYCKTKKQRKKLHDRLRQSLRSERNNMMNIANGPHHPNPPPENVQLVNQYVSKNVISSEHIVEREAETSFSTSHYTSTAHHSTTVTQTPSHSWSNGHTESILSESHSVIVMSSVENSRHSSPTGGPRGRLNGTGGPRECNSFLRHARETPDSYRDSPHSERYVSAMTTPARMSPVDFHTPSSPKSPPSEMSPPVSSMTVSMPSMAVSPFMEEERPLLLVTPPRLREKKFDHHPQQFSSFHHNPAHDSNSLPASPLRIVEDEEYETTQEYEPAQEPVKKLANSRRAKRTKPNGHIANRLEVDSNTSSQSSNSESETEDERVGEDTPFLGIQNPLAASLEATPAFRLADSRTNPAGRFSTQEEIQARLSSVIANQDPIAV
# [7] = tested on: Neuregulin-1 EGF-like domain; test: small molecules binding NRG1 EGF domain – biochemical, small-molecule microarray, 635 nm fluorescence, primary screen (AID 1081); conditions: higher = more signal;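 note: binding of the protein to compounds printed on small-molecule microarray slides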
# [8] = FRG1 expression reporter modulators in myotubes – cell-based, C2C12 myotubes, firefly/Renilla luciferase, luminescence, FRG1 inhibition for FSHD, primary screen (AID 1084); conditions: FRG1 promoter luciferase, higher = more signal, called active from +8 up or from −8 down
# [9] = small molecules captured by biotinylated probe aFST – biochemical, small-molecule microarray, fluorescence 635/667, stem cell growth factor project, primary screen (AID 1086); conditions: higher = more signal;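 note: score merges 667 nm fluorescence with signal-to-noise of each printed compound spot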
# [10] = binders of probe aHhip on microarray, primary screen, stem cell growth factor project, biochemical, small-molecule microarray, fluorescence 635/667 (AID 1087); conditions: higher = more signal;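 note: score merges spot fluorescence at 667nm with spot signal to noise ratio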
SMILES,composite z-score [1],composite z-score [2],composite z-score [3],composite z-score [4],composite z-score [5],composite z-score [6],composite z-score [7],z-score [8],composite z-score [9],composite z-score [10]
C=CCOC(=O)[C@@H]1[C@H]2C(=O)O[C@H](c3ccccc3)[C@H](c3ccccc3)N2[C@H](c2ccc(OCCOC(=O)[C@@H]3C[C@@H]4C(=O)N[C@@H](CCCC[N+](C)(C)C)C(=O)N4[C@@H]3c3ccc(O)cc3)cc2)[C@@]12C(=O)Nc1ccc(I)cc12,-0.106,0.956,-0.0005,0.884,0.617,1.2,1.38,3.51 (inactive),-0.0446,-0.16
NC(=O)NCC#Cc1ccc2c(c1)[C@]1(C(=O)N2)[C@H](c2ccccc2OCCO)N2[C@H](c3ccccc3)[C@H](c3ccccc3)OC(=O)[C@H]2[C@@H]1C(=O)O,0.129,0.443,-0.0383,-0.0167,-0.243,1.11,-0.0034,0.233 (inactive),-0.362,-0.438
CC1CC/C=C\[C@H]2OC34C=CCN(c5ccc(Cl)cc5)C(=O)[C@H]3N(C(C)CO)C(=O)[C@]4(C)C2C(=O)O1 (stereo not given in full),0.0528,-0.591,-0.143,-0.172,-0.807,-0.154,0.886,0.242 (inactive),-0.732,-0.0618
CN1C2C=C(CCCO)C(C3C(=O)N(C(N)=O)C(=O)C32)C1C1CC1 (stereo not given),-0.263,0.416,-0.0959,-0.148,-0.536,0.0343,0.949,0.397 (inactive),-0.57,0.0274
CCCC[C@@H](O)C1=C(COC)C[C@H]2C(=O)N(C)C(=O)[C@H]2[C@H]1CO,-0.439,0.131,-0.176,0.466,-0.02,-0.321,-0.282,-1.21 (inactive),0.0794,-0.16
CCCC[C@@H](O)C1=C(COc2ccccc2)C[C@H]2C(=O)N(Cc3ccccc3)C(=O)[C@H]2[C@H]1CO,-0.123,0.195,-0.147,0.479,0.339,1.01,0.426,-0.791 (inactive),-0.0226,-0.449
[N-]=[N+]=Nc1ccccc1[C@@H]1OC(c2ccc(OCCCO)cc2)=N[C@]1(Cc1ccccc1)C(=O)O,-0.0974,0.396,-0.0178,0.366,0.828,1.42,1.22,0.235 (inactive),1.39,-0.126
COCC(=C=CC[C@H](O)c1ccccc1OCCO)C[C@H](O)c1ccccn1,-0.109,-0.169,-0.128,0.4,-0.548,-0.409,0.0876,-0.996 (inactive),0.0547,-0.0994
C=CCC(OC(C)=O)[C@@H]1[C@@H](N(Cc2cccc3ccccc23)C(=O)Cc2ccc(F)cc2)c2cc(OCCCO)ccc2N1C(=O)c1ccc2ccccc2c1 (stereo not given in full),-0.0968,-0.0168,-0.0925,0.0597,-0.108,-0.398,-0.691,-1.72 (inactive),-0.0779,0.0722
CCOC(=O)C[C@H]1[C@H](OC(=O)c2ccc(C(=O)c3ccccc3)cc2)[C@@H](NC(=O)c2ccc(-c3ccccc3)cc2)c2cc(OCCCO)ccc2N1C(=O)Cc1ccc(OC)cc1,-0.258,-0.0676,-0.0364,0.034,0.618,0.486,-0.228,-0.111 (inactive),0.765,0.0976
COCCOC(=O)N1C(=O)[C@@]2(c3cc(C#CCC(C(=O)OC)C(=O)OC)ccc31)[C@H](c1ccc(OCCO)cc1)N1[C@H](c3ccccc3)[C@H](c3ccccc3)OC(=O)[C@H]1[C@@H]2C(=O)N1CCc2cc(OC)c(OC)cc2C1,0.119,0.351,-0.0985,0.953,1.21,1.54,1.25,0.913 (inactive),0.47,-0.131
Cc1ccc(S[C@]2(C(=O)O)CC(=O)N(C3CCCCC3)[C@@H]2c2ccc(CO)cc2I)cc1,-0.0155,0.165,-0.0986,0.52,0.762,1.43,1.2,-0.163 (inactive),1.23,-0.0898
COc1cccc(C)c1NC(=O)O[C@H]1[C@H](OC(=O)Nc2ccc3c(c2)OCO3)[C@@H](OC(=O)Nc2ccc3c(c2)OCO3)[C@@H](OC)O[C@@H]1CO,-0.0021,0.893,0.121,1.07,1.65,-0.0548,1.07,6.28 (inactive),1.17,0.0243
COC(=O)c1c(CC[C@@H](CO)NC(=O)N2CCC[C@H]2Cn2cc(C3(O)CCCCC3)nn2)oc(C(C)=O)c1C(=O)OC,-0.522,0.831,-0.142,0.439,0.495,1.11,1.19,-0.199 (inactive),0.0512,-0.201
C[N+](C)(C)CCCCCCNC(=O)[C@@H]1C[C@@H]2C(=O)N3CCC[C@H]3C(=O)N2[C@@H]1c1ccc(O)cc1,-0.138,1.74,-0.0788,0.571,0.43,0.317,1.34,3.36 (inactive),0.648,0.21
COc1ccc([Si](C)(C)[C@@H]2[C@@H](CCO)O[C@]3(C(=O)N(Cc4ccccc4)c4ccc(N5C(=O)c6cccc7cccc5c67)cc43)[C@H]2C)cc1,0.107,-0.908,-0.0729,-0.086,-0.0923,0.367,0.609,0.0135 (inactive),-0.175,-0.271
